An excerpt weighted towards active compounds, which were near 2.9% of everything screened.
E-sel TNF inh = blocks E-selectin expression induced by TNF alpha; AID 1246; actives 0.71% (n = 120,000); HUVEC TNFa-induced E-selectin immunofluorescence, high content; inhibition, % at 2 µM;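 active = inhibition above the batch mean plus 3 SD, and confirmed as a hit on visual image review, cut at about 43% in these data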;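 also: 0% = TNF-stimulated DMSO wells and 100% = unstimulated control wells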
ERb coact inh = ER-beta (human) coactivator binding inhibition; Q92731; TR-FRET ER-beta LBD / SRC1-Cy5 peptide binding; receptor agonist-loaded with 1 µM estradiol; inhibition, % at 25.6 µM; actives 1.3% (n = 86,000); AID 633;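 active = compounds whose percent inhibition of the receptor-coactivator binding signal exceeds about 50% in the single-dose screen, limit read from the data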;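 also: 0% = receptor plus peptide wells without compound and 100% = peptide-only wells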
Target sequence (Q92731 whole entry, looked up, the tested form may be a part): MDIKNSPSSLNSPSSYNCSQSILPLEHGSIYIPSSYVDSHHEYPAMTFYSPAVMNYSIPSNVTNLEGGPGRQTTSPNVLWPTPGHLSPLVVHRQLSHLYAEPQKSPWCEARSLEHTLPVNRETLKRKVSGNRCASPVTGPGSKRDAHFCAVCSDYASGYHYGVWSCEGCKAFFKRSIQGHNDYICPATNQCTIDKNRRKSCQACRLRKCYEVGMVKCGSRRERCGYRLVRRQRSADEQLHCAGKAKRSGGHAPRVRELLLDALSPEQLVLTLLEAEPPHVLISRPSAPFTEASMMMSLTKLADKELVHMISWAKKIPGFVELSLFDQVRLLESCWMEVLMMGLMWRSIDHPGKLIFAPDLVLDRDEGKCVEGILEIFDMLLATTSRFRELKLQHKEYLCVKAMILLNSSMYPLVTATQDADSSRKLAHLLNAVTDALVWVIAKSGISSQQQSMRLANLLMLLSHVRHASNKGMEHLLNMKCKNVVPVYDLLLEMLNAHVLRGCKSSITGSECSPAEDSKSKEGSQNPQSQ
ERa coact inh = blocks coactivator binding to human estrogen receptor alpha; P03372; TR-FRET ER-alpha LBD / SRC-1 peptide, estradiol-bound; inhibition, % at 25.6 µM; actives 1.7% (n = 86,000); AID 629; in the data active = inhibition above about 50%;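 also: 0% = receptor plus peptide control and 100% = peptide only without receptor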
ERa coact pot = enhances coactivator binding to human estrogen receptor alpha. TR-FRET ERalpha-LBD/SRC-Cy5 coactivator binding, 2 h; 100 = basal binding, no effect. coactivator binding (% of control), % at 25.6 µM. actives 1.3% (n = 86,000); in the data active = activity above about 200%;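 also: binding measured in presence of low estradiol as agonist stimulus; 0% = peptide alone without receptor and 100% = receptor with peptide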
cytoskel mod = alters cytoskeleton assembly in HUVEC cells | inhibition, % at 2 µM | AID 836 | actives 0.18% (n = 91,000) | HUVEC TNFa F-actin phalloidin imaging, high content;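 active = inhibition above the batch mean plus 3 SD and confirmed as a hit by visual image inspection, cut at about 30% in these data, passing the limit was not always enough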
Calb biofilm kill = kills Candida albicans biofilms; C. albicans biofilm + clotrimazole, Alamar Blue; inhibition, % at 6 µM; actives 0.14% (n = 85,000);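 active = inhibition above 20%; inactive = inhibition below 20%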;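 also: preformed 24 hr biofilms exposed to compound for 48 hr; 0% = biofilm without compound and 100% = blank killed by clotrimazole plus chlorhexidine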
Numbers without * were called inactive; / = no result shown; [ ] = another dose, or the depositor's remark.

SMILES	E-sel TNF inh	ERb coact inh	ERa coact inh	ERa coact pot	cytoskel mod	Calb biofilm kill
O=C(NCC1CCCO1)/C(=C/c1cn(-c2ccccc2)nc1-c1cccnc1)NC(=O)c1ccccc1 (stereo not given)	9.2	/	/	/	/	/
O=C(NCc1ccco1)c1ccc(Cn2c(=O)c3sccc3n(Cc3cccc(F)c3)c2=O)cc1	/	25.5	57.3*[fluorescence artefact?]	141.6	-6.0	6.7
Cc1cc(C)n2c(SC/C(O)=C(\C#N)c3nc4ccccc4[nH]3)nnc2n1	36.1	68.8*[fluorescence artefact?]	96.8*[fluorescence artefact?]	0.3	5.5	-1.0
O=C1c2ccccc2NC(c2ccccc2)N1Cc1ccco1 (stereo not given)	-32.7	8.8	6.9	83.3	/	36.8*
CCOC(=O)c1cnc(Nc2nc3ccccc3o2)nc1CSc1ncccn1	-30.2	2.9	54.9*	212.0*[fluorescence artefact?]	1.3	8.4
CCOc1ccc2[nH]c(C)c(CN3CCOCC3)c(=O)c2c1	/	-9.2	-4.9	96.8	75.9*	9.2
O=S(=O)(Nc1nc2ccccc2nc1Nc1ccc2c(c1)OCCO2)c1cccs1	/	71.5*[fluorescence artefact?]	69.8*[fluorescence artefact?]	32.9	/	6.5
COc1ccccc1N1CCN(c2cc(N3CCCC3)nc(C)n2)CC1	100.0*	/	/	/	-27.6	/
CCOC(=O)c1cc(=O)n(Cc2ccccc2C)c2ccccc12	-5.2	4.0	-1.9	113.1	33.4*	3.1
COc1ccc(-c2cc(C(=O)Nc3ccc(C)cc3)no2)cc1	9.6	14.9	11.2	82.7	19.1	3.5
COc1cccc(C(C#N)N2CCCCC2)c1O (stereo not given)	-13.9	14.3	6.5	99.5	47.7*	-0.4
CC(C)(C)OC(=O)N[C@@H](Cc1ccccc1)c1nnc(SCC(=O)O)o1	/	91.9*[fluorescence artefact?]	3.0	100.6	34.7	4.4
N/C(=N\c1nc(CSc2nnnn2-c2ccccc2)cc(=O)[nH]1)Nc1ccccc1	-2.5	/	/	/	/	/
O=C(CN1CCN(S(=O)(=O)c2ccc(Cl)cc2)CC1)Nc1ccc2c(c1)OCCO2	-6.3	-7.8	-2.7	119.6	0.7	9.7
Cc1cc(NC(=O)CSc2nc3ccccc3c(=O)n2Cc2ccc(F)cc2)no1	-16.6	50.1*[fluorescence artefact?]	44.1	232.3*[fluorescence artefact?]	-12.2	5.3
CCOC(=O)CSc1n[nH]c(NC(=O)c2cccc(C(F)(F)F)c2)n1	-4.1	/	/	/	-24.4	/
COc1cccc(-n2nnnc2SCC(=O)Nc2ccc3c(c2)OCCO3)c1	-24.6	/	/	/	17.4	/
Cc1nn(Cc2ccccc2Cl)c(C)c1C(=O)NCc1ccco1	/	79.0*	3.4	106.4	-5.5	-4.9
COc1ccc(Nc2nc(-c3cccc([N+](=O)[O-])c3)nc3ccccc23)cc1	22.9	/	/	/	/	/
CCOC(=O)C1Cc2ccccc2CN1 (stereo not given)	-10.0	57.3*[fluorescence artefact?]	-4.8	102.1	-13.6	0.2
Cc1cc(C)c(C#N)c(SCc2nc3ccccc3[nH]2)n1	-29.4	/	/	/	33.5*	/
CN1/C(=C\C(=O)COC(=O)Cn2nnc(-c3ccccc3)n2)C(C)(C)c2ccccc21	-7.4	-2.7	-2.6	291.6*	10.0	4.4
O=C(Cc1cccs1)Nc1nnc(CCc2ccccc2)s1	16.6	19.5	15.7	102.5	8.5	-3.6
O=C(Cc1cn(Cc2cccc(Cl)c2)c2ccccc12)N1CCCCCC1	8.5	/	/	/	/	/
COc1ccccc1N1CCN(C(=O)CSc2ncccc2-c2nc3ccccc3[nH]2)CC1	7.6	12.5	-1.6	82.4	9.4	6.3
SMILES	E-sel TNF inh	ERb coact inh	ERa coact inh	ERa coact pot	cytoskel mod	Calb biofilm kill
Cc1cc(OC(=O)c2ccco2)c2c(C)cc(=O)oc2c1	-8.4	5.2	5.5	272.4*	-7.6	7.2
Cc1cccc(S(=O)(=O)c2c(N)n(/N=C/c3ccco3)c3nc4ccccc4nc23)c1	-9.9	9.9	1.3	252.6*	-20.4	8.7
CCOC(=O)N1CCC(NC(=O)CN2C(=O)CSc3nc(C)cc(C)c32)CC1	83.5*	-10.7	-9.2	120.4	-1.1	7.5
Cc1ccc(C(=O)Cn2c(C(=O)/C=C/c3ccccc3)nc3ccccc32)cc1	1.0	/	/	/	-67.6	/
Cc1ccc(-c2nn(CC(=O)NC(C)c3ccccc3)c(=O)c3ccccc23)cc1 (stereo not given)	-8.5	1.4	27.0	207.5*[fluorescence artefact?]	-0.2	5.2
O=C(c1cc(-c2cccs2)nc2ccccc12)N1CCN(S(=O)(=O)c2ccccc2)CC1	-15.4	17.3	1.4	201.2*[fluorescence artefact?]	20.5	-2.2
O=S1(=O)N=C(N2CCOCC2)c2ccccc21	/	-15.2	0.0	108.4	-34.1	7.1
CCCNC(=O)COC(=O)CCC(=O)c1ccc(F)cc1	13.2	/	/	/	-6.4	/
Cc1ccc(-n2nc3ccc(NC(=O)c4ccco4)cc3n2)cc1	-26.8	46.5	71.1*[fluorescence artefact?]	195.6	-17.0	2.1
O=C1CC(c2ccco2)CC(O)=C1C=Nc1cc(Cl)ccc1O (stereo not given)	/	48.2	52.1*	129.9	-0.2	5.1

Screening data (PubChem BioAssay)
